A short description of experiment [1]: CCTE_Shafer_MEA_acute_spike_number: CCTE's Neural Acute Assay for Total Number of Spikes, Shafer Lab (AID 2284008; active means hit-call score of the fitted dose curve at least 0.9, where 1 is the maximum; inactive means score below 0.9;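 on AC50: curve fitted for decrease in spike count so AC50 reflects inhibitors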). In short, it runs like this: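 Read-out is the total spike count over 40 min, expressed as percent change from each well's own pre-treatment baseline and fitted in the loss direction against DMSO. Rat cortical neurons were exposed at 0.03-40 uM on DIV 13 or 15.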

The nature of experiment [2]: CCTE_Harrill_HTTr_Viability_MCF7: CCTE's 6-hour Cell Viability Assessment for the High-Throughput Transcriptomics (HTTr) Platform, in MCF-7 cells cultured in DMEM + 10% fetal bovine serum, Harrill Lab (AID 2284010; active means hit-call score of the fitted dose curve at least 0.9, where 1 is the maximum; inactive means score below 0.9). Summed up: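 Eight-point concentration series, six-hour exposure. Propidium iodide exclusion imaged to assess membrane integrity as a cytotoxicity readout; bidirectional fitting was done with DMSO as negative control and activity baseline.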

A short description of experiment [3]: CCTE_Harrill_HTTr_Apoptosis_MCF7: CCTE's 6-hour Apoptosis Assessment for the High-Throughput Transcriptomics (HTTr) Platform, in MCF-7 cells cultured in DMEM + 10% fetal bovine serum, Harrill Lab (AID 2284011; active means hit-call score of the fitted dose curve at least 0.9, where 1 is the maximum; inactive means score below 0.9). In short, it runs like this: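 MCF-7 (DMEM + 10% FBS), 384-well; 8-pt dilution series, 6 h chemical exposure; caspase-3/7 activation via CellEvent Caspase 3/7 Green, HCI; bidirectional fit vs DMSO.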

Experiment [4] is described as follows: CCTE_Shafer_MEA_acute_burst_number: CCTE's Neural Acute Assay for Single-Electrode Bursts, Shafer Lab (AID 2284013; active means hit-call score of the fitted dose curve at least 0.9, where 1 is the maximum; inactive means score below 0.9). Summed up: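 Primary rat cortical neurons on 16-electrode MEA wells, DIV 13 or 15, exposed to compound (0.03-40 uM; ≥3 wells); 40-min recordings at 37 C before and after treatment. Burst count expressed as percent change from baseline, DMSO as negative control.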

Experiment [5] addresses Nucleoli Translocation, AR (gene 367) (UniProt P10275). Description: UPITT_HCI_U2OS_AR_TIF2_Nucleoli_Antagonist: University of Pittsburgh U2OS Androgen Receptor-Transcriptional Intermediary Factor 2 (AR-TIF2) Antagonism High Content Imaging Assay for Nucleoli Translocation (AID 2283997). In short, it runs like this: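 Antagonism is read as loss of nucleolar AR-RFP signal relative to DHT, imaged in U2OS cells also carrying GFP-TIF2. Compounds screened at 20 uM final, 0.2% DMSO; primary actives retested in triplicate.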

The target is the same in experiment [6]. The experiment is described as follows: UPITT_HCI_U2OS_AR_TIF2_Nucleoli_Agonist: University of Pittsburgh U2OS Androgen Receptor-Transcriptional Intermediary Factor 2 (AR-TIF2) Agonism High Content Imaging Assay for Nucleoli Translocation (AID 2283998). Summed up: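 Readout is red (AR-RFP) fluorescence localized to nucleoli, measured by high-content imaging and analysed for increase relative to DMSO. Compound series spanned 0.195 to 50 uM final in 0.5% DMSO.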

Experiment [7] concerns the target Ratio of Nucleoli Translocation and Cytoplasm, AR (gene 367) (UniProt P10275). Description: UPITT_HCI_U2OS_AR_TIF2_Nucleoli_Cytoplasm_Ratio_Antagonist: University of Pittsburgh U2OS Androgen Receptor-Transcriptional Intermediary Factor 2 (AR-TIF2) Antagonism High Content Imaging Assay for Ratio of Nucleoli Translocation and Cytoplasm (AID 2283999).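 Further: antagonists lower the DHT-driven ratio of nucleolar to cytoplasmic red signal.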 In short, it runs like this:
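This antagonist-mode endpoint tracks AR-RFP localisation, the nucleolus-to-cytoplasm intensity ratio, in TIF2-GFP-coexpressing U2OS cells. DMSO stays at or below 0.5%; testing spans 20 uM single-dose and 0.195–50 uM series, with DHT setting the activity baseline.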

Experiment [8] has the same target. Description: UPITT_HCI_U2OS_AR_TIF2_Nucleoli_Cytoplasm_Ratio_Agonist: University of Pittsburgh U2OS Androgen Receptor-Transcriptional Intermediary Factor 2 (AR-TIF2) Agonism High Content Imaging Assay for Ratio of Nucleoli Translocation and Cytoplasm (AID 2284000).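 Further: hits raise the red nucleolar to cytoplasm ratio above vehicle.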 In short, it runs like this: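 Compounds tested at 20 uM final in primary screen (0.2% DMSO) and 0.195-50 uM final in dose-response (0.5% DMSO). Imaging of human U2OS cells bearing RFP-AR and GFP-TIF2; endpoint is nucleoli/cytoplasm red signal ratio, positive direction relative to DMSO.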

A short description of experiment [9]: TOX21_TRB_BLA_Antagonist_Followup_viability: Viability Assessment in the Tox21 Thyroid Hormone Receptor beta Antagonism Beta-lactamase (BLA) Follow-Up Assay (AID 2283961). Summed up: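 TRβ-bla HEK293T (human TRβ LBD fused to GAL4 DBD), 3,000 cells/well, 2% charcoal-stripped FBS, phenol red-free medium; 18 h compound exposure, 37C; CellTiter-Glo 30 min RT; luminescence, loss-of-signal readout.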

Experiment [10] can be described thus: TOX21_TR_RXR_BLA_Antagonist_Followup_viability: Viability Assessment in the Tox21 Thyroid Hormone Receptor beta Retinoid X Receptor alpha (RXRa) Antagonism Beta-lactamase (BLA) Follow-Up Assay (AID 2283979). In short, it runs like this: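 Follow-up compounds (11 concentrations, triplicate) were incubated 16 h at 37C/5% CO2 with HEK293T RXRa-bla cells seeded at 2,500/well in charcoal-stripped-serum medium. ATP content by CellTiter-Glo luminescence gave viability; curves fitted in both directions against DMSO.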

Experiment [11] in a line: CCTE_Harrill_HTTr_CellCount_MCF7: CCTE's Cell Proliferation Assessment for the High-Throughput Transcriptomics (HTTr) Platform, Harrill Lab (AID 2284012).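 Further: intended direction is loss of nuclei count meaning fewer cells.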 Summed up: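 For this full-screen endpoint, MCF-7 cultures received eight compound dilutions for six hours. Well nuclei counts from Hoechst imaging were analyzed relative to DMSO.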
Experiment [12] has as its target Thyroid hormone receptor alpha (Rattus norvegicus) + Thyroid hormone receptor beta (Rattus norvegicus) (UniProt P18113+P63059). Description: TOX21_TR_LUC_GH3_Agonist_Followup: Tox21 GH3 Thyroid Hormone Receptor Agonism Luciferase Follow-Up Assay (AID 2283939). In short, it runs like this: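 Agonist-mode confirmatory run: 15 concentrations (5 nM to 92 uM final) on GH3 rat pituitary cells, 24 h at 37C/5% CO2, T3 as positive control. Luminescence read with ONE-Glo after 30 min.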

Experiment [13] concerns the target THRA (gene 7067) (UniProt P10827). The experiment is described as follows: TOX21_TRA_COA_Agonist_Followup_ratio: Tox21 Thyroid Hormone Receptor alpha Agonism through Coactivator Recruitment Follow-Up Assay, Ratio (AID 2283948; active means hit-call score of the fitted dose curve at least 0.9, where 1 is the maximum; inactive means score below 0.9). In short, it runs like this: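 Follow-up specificity assay in which TRα ligand-binding domain, expressed as a GST fusion, recruits a fluorescein-labelled SRC-2 peptide. Energy transfer from a terbium anti-GST antibody gives the acceptor/donor ratio, fitted upward relative to DMSO.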

For experiment [14], the target named is THRB (gene 7068) (UniProt P10828). Description: TOX21_TRB_BLA_Agonist_Followup_ratio: Tox21 Thyroid Hormone Receptor beta Agonism Beta-lactamase (BLA) Follow-Up Assay, Ratio (AID 2283954). Summed up:
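Agonist mode: compounds (11-point, triplicate) incubated 18 h with HEK293T cells carrying GAL4-DBD/human TRβ-LBD and UAS-β-lactamase. Blue/green (460/530 nm) FRET ratio read after 2 h CCF4-AM loading; CellTiter-Glo viability run in the same plates.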

Experiment [15] has the same target. The experiment is described as follows: TOX21_TRB_COA_Agonist_Followup_ratio: Tox21 Thyroid Hormone Receptor beta Agonism through Coactivator Recruitment Follow-Up Assay, Ratio (AID 2283963; active means hit-call score of the fitted dose curve at least 0.9, where 1 is the maximum; inactive means score below 0.9). In short, it runs like this: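 GST-TRb LBD 5.0 nM + 0.10% BSA + cpd; add fluorescein-SRC-2 200 nM / Tb anti-GST Ab 2 nM; TR-FRET ex 340, em 520:495; norm DMSO 0%, T3 100%.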

Experiment [16] has as its target Retinoic acid receptor RXR-alpha (Homo sapiens) (UniProt P19793). Description: TOX21_TR_RXR_BLA_Agonist_Followup_ratio: Tox21 Thyroid Hormone Receptor beta Retinoid X Receptor alpha (RXRa) Agonism Beta-lactamase (BLA) Follow-Up Assay, Ratio (AID 2283968). Summed up: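 Agonism is scored as an increase in the 460:530 nm beta-lactamase substrate ratio over DMSO in RXRa-UAS-bla HEK293T cells exposed for 16 h to 11 compound concentrations.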

Experiment [17] in a line: TOX21_PR_LUC_Followup_Agonist_viability: Viability Assessment in the Tox21 HEK293 Progesterone Receptor (PR) Agonism Luciferase Follow-Up Assay (AID 2283941).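 Further: loss of signal means cytotoxicity so actives lower viability.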 Summed up: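 Seeding: HEK293-PR-A-luc, 3,000 cells/well, 5 h at 37C. Treatment: compound in DMSO, 16 h, 37C. Read: CellTiter-Glo ATP luminescence, signal loss taken as lower viability.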
Experiment [18] is described as follows: TOX21_PR_LUC_Followup_Antagonist_viability: Viability Assessment in the Tox21 HEK293 Progesterone Receptor (PR) Antagonism Luciferase Follow-Up Assay (AID 2283940). Summed up: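 Loss of CellTiter-Glo ATP signal indicates cytotoxicity in HEK293-PR-A-luc cells grown in 10% charcoal-stripped FBS medium, seeded 3,000 per well and incubated 16 h with compound at 37C.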

Our source for the outcome and AC50 values is PubChem BioAssay (EPA / NIEHS).

Records with an inconclusive call do not appear. Activity calls are given as the source filed them. How the source made its calls, unless noted: active means hit-call score of the fitted dose curve at least 0.9, where 1 is the maximum; inconclusive means response in the unintended direction; inactive means score below 0.9.

Nucleoli Translocation, AR (gene 367), sequence (P10275 whole entry, looked up): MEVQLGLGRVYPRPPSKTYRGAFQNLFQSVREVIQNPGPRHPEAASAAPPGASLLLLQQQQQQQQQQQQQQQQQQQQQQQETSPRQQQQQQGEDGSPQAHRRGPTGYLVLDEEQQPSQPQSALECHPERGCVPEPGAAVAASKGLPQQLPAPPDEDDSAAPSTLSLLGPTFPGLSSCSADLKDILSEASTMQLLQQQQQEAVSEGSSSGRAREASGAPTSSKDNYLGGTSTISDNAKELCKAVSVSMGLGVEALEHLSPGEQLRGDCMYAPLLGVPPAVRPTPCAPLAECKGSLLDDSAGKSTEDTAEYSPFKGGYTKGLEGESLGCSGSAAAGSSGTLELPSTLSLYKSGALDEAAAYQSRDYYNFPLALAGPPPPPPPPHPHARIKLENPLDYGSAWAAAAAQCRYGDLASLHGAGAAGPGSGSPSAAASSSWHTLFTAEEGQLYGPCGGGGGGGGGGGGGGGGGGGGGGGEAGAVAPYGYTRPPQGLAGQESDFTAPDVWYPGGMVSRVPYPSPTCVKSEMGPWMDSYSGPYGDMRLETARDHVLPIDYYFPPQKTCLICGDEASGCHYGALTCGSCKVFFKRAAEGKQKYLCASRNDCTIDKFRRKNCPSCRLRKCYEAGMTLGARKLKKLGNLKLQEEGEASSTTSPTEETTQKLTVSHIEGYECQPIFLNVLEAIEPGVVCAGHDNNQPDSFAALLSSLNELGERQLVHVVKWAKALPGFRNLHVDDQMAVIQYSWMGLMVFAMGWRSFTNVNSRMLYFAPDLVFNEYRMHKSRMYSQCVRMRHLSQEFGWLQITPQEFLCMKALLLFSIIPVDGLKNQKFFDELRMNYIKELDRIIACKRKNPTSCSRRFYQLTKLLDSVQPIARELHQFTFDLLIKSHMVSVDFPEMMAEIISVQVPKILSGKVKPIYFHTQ
Ratio of Nucleoli Translocation and Cytoplasm, AR (gene 367), sequence (P10275 whole entry, looked up): as above
THRB (gene 7068), sequence (P10828 whole entry, looked up, the tested form may be a part): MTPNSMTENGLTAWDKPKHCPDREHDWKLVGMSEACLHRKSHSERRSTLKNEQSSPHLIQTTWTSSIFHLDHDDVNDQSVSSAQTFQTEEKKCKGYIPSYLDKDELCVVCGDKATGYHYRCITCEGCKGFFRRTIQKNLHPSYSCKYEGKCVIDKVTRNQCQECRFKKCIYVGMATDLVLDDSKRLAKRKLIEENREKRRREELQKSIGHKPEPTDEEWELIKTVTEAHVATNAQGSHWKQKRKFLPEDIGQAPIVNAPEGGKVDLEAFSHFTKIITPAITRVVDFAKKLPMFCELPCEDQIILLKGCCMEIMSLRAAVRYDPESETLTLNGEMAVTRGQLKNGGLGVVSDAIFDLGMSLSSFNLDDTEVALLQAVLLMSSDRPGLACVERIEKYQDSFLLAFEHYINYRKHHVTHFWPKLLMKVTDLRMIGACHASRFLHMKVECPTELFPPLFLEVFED
Thyroid hormone receptor alpha (Rattus norvegicus) + Thyroid hormone receptor beta (Rattus norvegicus), sequence (P63059 whole entry, looked up): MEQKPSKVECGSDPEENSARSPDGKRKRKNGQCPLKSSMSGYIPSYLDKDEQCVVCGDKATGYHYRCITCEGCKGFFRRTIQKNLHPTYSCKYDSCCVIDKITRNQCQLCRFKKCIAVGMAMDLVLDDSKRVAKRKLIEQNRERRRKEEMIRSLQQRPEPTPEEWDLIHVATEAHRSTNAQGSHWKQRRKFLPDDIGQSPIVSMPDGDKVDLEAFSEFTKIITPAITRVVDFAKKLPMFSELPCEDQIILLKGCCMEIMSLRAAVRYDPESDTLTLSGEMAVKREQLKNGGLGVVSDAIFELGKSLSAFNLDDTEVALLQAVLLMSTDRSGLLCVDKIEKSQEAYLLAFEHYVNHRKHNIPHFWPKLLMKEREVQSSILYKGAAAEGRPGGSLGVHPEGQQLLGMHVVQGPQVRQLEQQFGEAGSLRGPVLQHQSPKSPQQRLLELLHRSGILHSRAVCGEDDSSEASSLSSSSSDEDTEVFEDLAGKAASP
Thyroid hormone receptor alpha (Rattus norvegicus) + Thyroid hormone receptor beta (Rattus norvegicus), sequence (P18113 whole entry, looked up): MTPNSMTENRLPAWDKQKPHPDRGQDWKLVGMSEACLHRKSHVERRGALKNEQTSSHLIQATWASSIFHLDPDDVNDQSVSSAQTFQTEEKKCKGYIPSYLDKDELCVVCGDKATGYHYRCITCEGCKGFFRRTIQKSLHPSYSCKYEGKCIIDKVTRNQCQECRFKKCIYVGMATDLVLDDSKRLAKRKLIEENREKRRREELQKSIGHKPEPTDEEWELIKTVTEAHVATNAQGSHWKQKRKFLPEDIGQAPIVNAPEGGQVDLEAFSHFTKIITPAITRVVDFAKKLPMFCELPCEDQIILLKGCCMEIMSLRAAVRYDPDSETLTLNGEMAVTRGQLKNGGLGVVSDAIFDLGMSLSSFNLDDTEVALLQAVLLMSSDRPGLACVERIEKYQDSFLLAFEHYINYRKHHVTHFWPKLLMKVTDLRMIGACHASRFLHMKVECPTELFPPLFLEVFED
Retinoic acid receptor RXR-alpha (Homo sapiens), sequence (P19793 whole entry, looked up): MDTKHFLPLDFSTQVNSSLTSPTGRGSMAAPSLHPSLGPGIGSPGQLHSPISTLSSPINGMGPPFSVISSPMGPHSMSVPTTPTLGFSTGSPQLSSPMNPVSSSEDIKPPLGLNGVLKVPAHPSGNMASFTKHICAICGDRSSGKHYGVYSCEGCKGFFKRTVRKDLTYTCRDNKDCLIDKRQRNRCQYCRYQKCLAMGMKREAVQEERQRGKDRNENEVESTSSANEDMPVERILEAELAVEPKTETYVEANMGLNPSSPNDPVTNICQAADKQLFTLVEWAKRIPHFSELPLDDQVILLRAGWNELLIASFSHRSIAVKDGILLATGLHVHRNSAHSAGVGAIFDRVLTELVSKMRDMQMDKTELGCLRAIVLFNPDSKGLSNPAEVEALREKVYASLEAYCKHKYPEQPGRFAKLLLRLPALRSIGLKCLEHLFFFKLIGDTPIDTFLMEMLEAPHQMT
THRA (gene 7067), sequence (P10827 whole entry, looked up, the tested form may be a part): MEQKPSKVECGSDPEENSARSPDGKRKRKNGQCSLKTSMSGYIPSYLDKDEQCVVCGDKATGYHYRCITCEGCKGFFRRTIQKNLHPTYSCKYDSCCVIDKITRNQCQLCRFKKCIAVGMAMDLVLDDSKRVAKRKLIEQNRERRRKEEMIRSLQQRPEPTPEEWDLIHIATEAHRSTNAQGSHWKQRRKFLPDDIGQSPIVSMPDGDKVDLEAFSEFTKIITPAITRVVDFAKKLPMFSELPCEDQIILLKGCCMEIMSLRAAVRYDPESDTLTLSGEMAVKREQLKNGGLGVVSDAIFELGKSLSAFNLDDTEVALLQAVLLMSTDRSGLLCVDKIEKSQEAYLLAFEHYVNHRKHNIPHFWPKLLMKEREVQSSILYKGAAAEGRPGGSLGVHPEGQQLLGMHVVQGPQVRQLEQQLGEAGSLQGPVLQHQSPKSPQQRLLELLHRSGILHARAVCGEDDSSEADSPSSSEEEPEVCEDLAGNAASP

Regarding `CCCCCCCCC=O`, the molecule was called inactive in experiment [1], in experiment [2], in [3] and in experiment [4].
As for `CCC/C=C/C=O`, the result in experiment [5], in experiment [6], in [7] and in experiment [8] was inactive.
For the molecule `CCCCCCCCCCCCCOS(=O)(=O)O`, the call in [5] and in [8] was inactive.
Regarding `CC(=O)O[C@]1(C(C)=O)CC[C@H]2[C@@H]3C[C@H](C)C4=CC(=O)CC[C@]4(C)[C@H]3CC[C@@]21C`, the result in experiment [9], in experiment [10], in experiment [2] and in experiment [3] was inactive.
As usually defined, the AC50 is the midpoint of the concentration-response curve, whichever way the signal moves. For the molecule `CC[Si](OC(C)=O)(OC(C)=O)OC(C)=O`, the molecule was called inactive in experiment [1]. The AC50 in experiment [4] was 0.429 µM (active).
`c1ccc2c(c1)c1cccc3ccc4cccc2c4c31`: the molecule was called inactive in experiment [5], in experiment [6], in experiment [7], in experiment [8], in [2] and in experiment [11].
For the molecule `CC(=O)OCCC(C)CC(C)(C)C` (stereo not drawn), the outcome in experiment [12], in experiment [13], in experiment [14], in experiment [15], in experiment [16] and in experiment [1] was inactive. In addition, the molecule was called inactive in experiment [4].
Take `COc1cc(C=O)ccc1OC(=O)C(C)C`: the outcome in experiment [1], in experiment [2], in experiment [3], in experiment [11] and in [4] was inactive.
As to `CCCCC(CC)COC(=O)/C=C\C(=O)OCC(CC)CCCC` (stereo not drawn), the molecule was called inactive in experiment [5], in experiment [6], in experiment [7], in [8], in experiment [2] and in experiment [11].
For the molecule `NCCCN1CCOCC1`, the outcome in [5], in experiment [6] and in experiment [8] was inactive.
Take `CC(=O)[C@H]1CC[C@H]2[C@@H]3CC=C4C[C@@H](O)CC[C@]4(C)[C@H]3CC[C@]12C`: the result in experiment [17], in experiment [2] and in [3] was inactive. The AC50 in experiment [1] was 0.0079 µM (active); in experiment [4], 0.0144 µM (active).
Consider `O=c1cc(-c2ccccc2)oc2cc(O)cc(O)c12`, for which the outcome in [18], in experiment [17], in experiment [5], in experiment [7], in experiment [8] and in experiment [2] was inactive.
As for `CCCc1c(OCCCOc2ccc(OCC(=O)O)cc2)ccc(C(C)=O)c1O`, the result in experiment [18], in experiment [17], in experiment [2] and in [11] was inactive.
For `C#C[C@]1(O)CC[C@H]2[C@@H]3CCC4=Cc5oncc5C[C@]4(C)[C@H]3CC[C@@]21C`, the result in experiment [18], in experiment [17], in [2] and in [11] was inactive.
On to `CCCOCC(C)O` (stereo not drawn), for which the result in experiment [5], in experiment [6], in experiment [7], in experiment [8] and in [2] was inactive.
For the molecule `BrC1CCC(Br)C(Br)CCC(Br)C(Br)CCC1Br` (stereo not drawn), in [5], the AC50 is 43.5 µM (active). Moreover, the molecule was classed as inactive in experiment [6], in [7], in [8], in experiment [2] and in [11].
